Source: PubChem BioAssay (Pan Lab, Icahn School of Medicine at Mount Sinai)
RBX1-CUL1 inh: inhibitors of human ROC1-CUL1 ubiquitin ligase activity. inhibition, % at 10 µM. E3 ubiquitin-protein ligase RBX1 (Homo sapiens) + Cullin-1 (Homo sapiens), P62877+Q13616. in vitro K48 di-Ub FRET, acceptor:donor ratio, 45 min. AID 1347404, 2020. 140,000 tested, 0.6% active; in the data active = inhibition above about 25%
Target sequence (P62877 whole entry, looked up): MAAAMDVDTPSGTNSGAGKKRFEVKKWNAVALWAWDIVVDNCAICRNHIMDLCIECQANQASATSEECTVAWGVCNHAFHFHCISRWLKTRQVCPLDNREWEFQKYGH
Target sequence (Q13616 whole entry, looked up): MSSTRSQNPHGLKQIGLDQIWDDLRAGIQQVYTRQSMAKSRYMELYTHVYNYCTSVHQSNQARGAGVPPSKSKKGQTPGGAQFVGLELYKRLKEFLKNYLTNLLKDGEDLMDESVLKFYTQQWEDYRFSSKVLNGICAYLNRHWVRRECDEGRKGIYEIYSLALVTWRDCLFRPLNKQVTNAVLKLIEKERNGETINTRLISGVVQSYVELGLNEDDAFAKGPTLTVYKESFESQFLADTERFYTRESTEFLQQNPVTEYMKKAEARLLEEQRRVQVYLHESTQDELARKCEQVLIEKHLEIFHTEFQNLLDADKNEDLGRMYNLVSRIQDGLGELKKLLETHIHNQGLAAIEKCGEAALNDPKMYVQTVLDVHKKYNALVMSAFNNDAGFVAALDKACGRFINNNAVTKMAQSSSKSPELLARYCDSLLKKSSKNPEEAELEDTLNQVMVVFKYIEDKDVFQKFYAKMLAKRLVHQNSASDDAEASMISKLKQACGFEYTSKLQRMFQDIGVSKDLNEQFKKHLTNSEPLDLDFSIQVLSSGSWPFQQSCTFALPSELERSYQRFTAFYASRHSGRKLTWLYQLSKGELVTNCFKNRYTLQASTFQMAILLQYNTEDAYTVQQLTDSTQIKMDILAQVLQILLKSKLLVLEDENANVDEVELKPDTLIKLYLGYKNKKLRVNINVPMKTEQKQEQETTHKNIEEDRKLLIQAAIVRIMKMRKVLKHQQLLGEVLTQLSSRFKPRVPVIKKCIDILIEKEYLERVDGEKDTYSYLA
An asterisk follows results filed as active. The sample as a whole holds a higher share of hits than the screen did.

SMILES | RBX1-CUL1 inh
CCOC(=O)c1c(-c2ccco2)csc1NC(=O)CSc1cc(C)c2ccccc2n1 | 91*
COc1cccc(/C=C2\C(=O)N(c3ccc(S(N)(=O)=O)cc3)N=C2C)c1 | 97*
Cc1sc(NC(=O)c2ccccc2)c(C(c2ccncc2)N2CCN(C)CC2)c1C (stereo not given) | -2
Cc1nn(-c2ccccc2)c(Cl)c1C(=O)Nc1cc(Cl)ccc1Cl | -1
O=C1NN(c2cccc(Cl)c2)C(=O)/C1=C/c1ccc(Br)cc1 | 60*
COc1ccc2c(=O)c(I)coc2c1 | -2
COC(=O)COc1ccccc1/C=C1/C(=O)N(c2ccc(Cl)cc2)C(=S)N1C | -9
Cc1nn(C)cc1/C=C1\SC(=S)NC1=O | -2
Cc1cccc(NC(=O)COc2ccc(Br)cc2C=C2C(=O)NC(=S)NC2=O)c1 | 0
COc1ccc(/C=C(\C)c2ccc(OC)cc2)cc1 | -6
CCN=C1CC=CC=C(C(=O)/C=C/c2ccccc2OCC)C1=O | 8
CN(C)c1ncc2c(n1)CCCC2NCc1ccc(CO)o1 (stereo not given) | -5
O=C1C(=Cc2ccc(N3CCCCCC3)o2)C(=O)c2ccccc21 | 4
Nc1ccc2c(c1)C/C(=C/c1ccco1)C2=O | 31*
COCCN1C(=O)/C(=C/c2ccc(-c3ccc(C(=O)O)c(Cl)c3)o2)SC1=Nc1ccccc1 | 2
CCOC(=O)c1c2c(n(Cc3ccccc3)c1CNC(C)C)C(=O)C(=O)c1ccccc1-2 | 103*
CCO[C@H]1[C@H](NC(=O)c2cccnc2)c2ccccc2C12CCN(C(=O)c1cscn1)CC2 | 6
COc1ccccc1NC(=O)C1C(C)=Nc2nc(-c3ccco3)nn2C1c1ccccc1F (stereo not given) | -2
O=C(O)Cc1ccccc1S(=O)(=O)c1ccc(Cl)cc1 | -6
CCCCn1nnnc1NC(=O)NC1CCS(=O)(=O)C1 (stereo not given) | 9
O=C1N(Cc2cccc(F)c2F)CCCC1(O)CNC1CCC1 (stereo not given) | -7
Cc1ccc(C2C(C(=O)c3cc4ccccc4o3)C(=O)C(=O)N2c2nnc(SCc3cccc4ccccc34)s2)cc1 (stereo not given) | -9
COc1cc(CC2=NC(=S)N(C)C2=O)c(Br)cc1OCc1ccc(Cl)cc1 | 18
NC1C2CN3CCN(C2)CC1(Cc1ccccc1)C3 (stereo not given) | -9
C=CCN1C(=O)NC(=O)/C(=C/c2cc(I)cc(I)c2OC)C1=O | -7
SMILES | RBX1-CUL1 inh
C=CCN1C(=O)C(C#N)=C(C)/C(=C\c2ccc(-c3ccc(Cl)c(C(=O)OC(C)C)c3)o2)C1=O | 2
COc1cc(CNc2ccc(N3CCCC3)cc2)cc(Cl)c1OCc1ccc(F)cc1 | -12
COc1ccc(/C=C2\COc3ccccc3C2=O)cc1OC | 12
NCc1ccccc1Sc1ccc(Cl)cc1 | 31*
COc1ccc(Br)cc1CNc1ccc(O)cc1 | 41*
N#C/C(=C\c1ccc(Cl)s1)C(N)=O | 3
CCC1CN(CC(=O)N(C)CCCN2CCOCC2)Cc2ccc(Cl)cc2O1 (stereo not given) | 12
COc1cc(/C=C2\C(=O)NN(c3ccccc3)C2=O)cc(Cl)c1OCCOc1ccc(Cl)c(C)c1 | 12
Cc1nc(SCC(=O)Nc2ccc3ccccc3c2)c2c3c(sc2n1)CCCC3 | 0
O=C(NC(=O)C(F)(F)F)OCCOC(=O)NC(=O)C(F)(F)F | 5
COc1cccc(/C=C2\N=C(SC)SC2=O)c1OCc1ccccc1 | -3
Cc1ccc(-n2nnc(C(=O)Nc3c(C)cccc3C)c2C)cc1C | -5
O=C1NC(=S)S/C1=C/c1ccc(F)cc1 | 16
CN1CCN(C2=Cc3ccccc3Sc3ccccc32)CC1 | -2
CC(C(=O)OCC(=O)c1ccc(-c2ccccc2)cc1)N1C(=O)c2c(Cl)c(Cl)c(Cl)c(Cl)c2C1=O (stereo not given) | 4
CN1C(=O)C(Sc2ccc(Cl)cc2)C(=O)c2c1n(C)c(=O)n(C)c2=O (stereo not given) | 7
O=C1NN(c2ccc(Cl)cc2)C(=O)/C1=C\c1cc(I)cc(I)c1O | -11
Cc1c(C(c2ccc(Br)cc2)C2C(=O)Oc3ccccc3C2=O)c(=O)n(-c2ccccc2)n1C (stereo not given) | -3
N#Cc1c(N)nc2c(c1-c1cccc(Br)c1)CCCCCCCCCC2 | -4
COc1cc(/C=C2\C(=O)N(c3ccc(S(N)(=O)=O)cc3)N=C2C(F)(F)F)ccc1OCC(C)C | 35*
COc1ccccc1NC(=O)c1sc2nc3c(C)cccc3cc2c1N | -6
CCOc1cc(C2C(C(=O)c3cc4ccccc4o3)C(=O)C(=O)N2Cc2ccco2)ccc1O (stereo not given) | 3
CCOC(=O)C(NC(=O)COc1ccccc1)(Nc1sc2c(c1C(=O)OC)CCCC2)C(F)(F)F (stereo not given) | 2
Cc1cccc(OC2=C(Cl)C(=O)N(c3ccccc3C)C2=O)c1 | -6
O=C(NCc1ccc(Cl)c(Cl)c1)c1c(F)c(F)c(F)c(F)c1F | -9
SMILES | RBX1-CUL1 inh
O=c1c(SCc2ccccc2)c(SCc2ccccc2)cnn1-c1ccccc1 | 4
N#Cc1ccccc1CN1C(=O)S/C(=C\c2ccc(-c3ccc(C(=O)O)c(Cl)c3)o2)C1=O | 0
COCCN1N=C(C)Cn2c1nc1c2c(=O)n(C)c(=O)n1C | 8
O=C1C(Cl)=C(Cl)C(=O)C(CCNc2ncccn2)=C1Cl | 98*
CC(=O)n1c(SCC(=O)Nc2ccccc2)c(NC(=O)c2ccccc2)c2ccccc21 | 3
O=C(Nc1ccc2nc(SCC(=O)N3CCOCC3)sc2c1)c1cccc(Cl)c1 | 58*
O=C(Cn1c(O)c(C=C2C=Nc3ccccc32)sc1=O)N1CCOCC1 | 3
COCCn1c(C)cn2c3c(=O)n(CCC(C)C)c(=O)n(C)c3nc12 | 11
CSc1nnc(-c2ccncc2)n1-c1cccc(C)c1 | -11
Cc1ccc2oc3ccccc3c(=O)c2c1 | -4
CN1C(=O)/C(=C/c2ccc(N(C)C)cc2)N(C)C1=S | 11
CCOc1cc(/C=C2\C(=O)N(c3ccc(C(=O)O)cc3)N=C2C(F)(F)F)cc(Br)c1O | 62*
CC1=NC2=C(C(=O)c3ccccc32)C(c2ccc(Cl)cc2)C1C#N (stereo not given) | 2
CC(C)NS(=O)(=O)c1cccnc1Cl | -12
O=[N+]([O-])c1cc(-c2ccncn2)sc1[N+](=O)[O-] | 41*
O=C1NN(c2cc(Cl)cc(Cl)c2)C(=O)/C1=C\c1ccc(F)cc1 | 85*
CCCN1C(=O)/C(=C\c2ccco2)C(=O)N(c2ccccc2)C1=S | -5
O=S(Cc1ccccc1F)c1nc(Cl)ns1 (stereo not given) | 1
Cc1ccc(CCNC(=O)c2cc(NC(=O)C3CCCO3)c3c(c2)nc(C2CCC2)n3C)cc1 (stereo not given) | -4
CC1(C)CC(=O)/C(=C\c2ccccc2)C(C)(C)N1 | 25*
COc1ccc(C2c3c(cc(C)oc3=O)OC(=N)C2C#N)cc1OCc1ccccc1 (stereo not given) | 3
COc1cccc(NC(=O)CSc2nnc(CNC(=O)c3ccccc3Cl)n2C)c1 | 2
COc1ccc2nc(Cl)c(-c3nnc4c(Cl)nc5ccccc5n34)cc2c1 | -9
COc1ccc(-n2c(-c3ccccc3)nnc2-c2ccc(Cl)cc2)cc1 | 0
COc1ccc(-c2c3c(nc4sc(C(=O)Nc5ccccc5)c(N)c24)C(=O)c2ccccc2-3)cc1 | 3
CC(C)C(C(=O)O)n1c(O)c(C=C2C=Nc3ccccc32)sc1=S (stereo not given) | 25*
CCC(C)Oc1ccc(C(=O)NC(=S)Nc2ccc(C(C)=O)cc2)cc1 (stereo not given) | -9
O=C(O)CSc1cc(NS(=O)(=O)c2ccc(Br)cc2)c2ccccc2c1O | 102*
COC(=O)c1ccc(C(=O)NN=C2CCCCCCCCCCC2)cc1 | 7
